From ChEMBL document CHEMBL1961873, “Compounds: GSK PKIS; Assays: Nanosyn kinase panel” (2012)

Legend:
[1] = biological target: Rho-associated protein kinase 1 (Homo sapiens) (UniProt Q13464); settings: at 1 µM;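 note: reported values are mean percent inhibition of ROCK1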
[2] = biological target: Rho-associated protein kinase 2 (Homo sapiens) (UniProt O75116); settings: at 0.1 µM
[3] = biological target: Rho-associated protein kinase 2 (Homo sapiens) (UniProt O75116); settings: at 1 µM
[4] = biological target: Ribosomal protein S6 kinase alpha-1 (Homo sapiens) (UniProt Q15418); settings: at 0.1 µM
Ribosomal protein S6 kinase alpha-1 (Homo sapiens), sequence (Q15418 whole entry): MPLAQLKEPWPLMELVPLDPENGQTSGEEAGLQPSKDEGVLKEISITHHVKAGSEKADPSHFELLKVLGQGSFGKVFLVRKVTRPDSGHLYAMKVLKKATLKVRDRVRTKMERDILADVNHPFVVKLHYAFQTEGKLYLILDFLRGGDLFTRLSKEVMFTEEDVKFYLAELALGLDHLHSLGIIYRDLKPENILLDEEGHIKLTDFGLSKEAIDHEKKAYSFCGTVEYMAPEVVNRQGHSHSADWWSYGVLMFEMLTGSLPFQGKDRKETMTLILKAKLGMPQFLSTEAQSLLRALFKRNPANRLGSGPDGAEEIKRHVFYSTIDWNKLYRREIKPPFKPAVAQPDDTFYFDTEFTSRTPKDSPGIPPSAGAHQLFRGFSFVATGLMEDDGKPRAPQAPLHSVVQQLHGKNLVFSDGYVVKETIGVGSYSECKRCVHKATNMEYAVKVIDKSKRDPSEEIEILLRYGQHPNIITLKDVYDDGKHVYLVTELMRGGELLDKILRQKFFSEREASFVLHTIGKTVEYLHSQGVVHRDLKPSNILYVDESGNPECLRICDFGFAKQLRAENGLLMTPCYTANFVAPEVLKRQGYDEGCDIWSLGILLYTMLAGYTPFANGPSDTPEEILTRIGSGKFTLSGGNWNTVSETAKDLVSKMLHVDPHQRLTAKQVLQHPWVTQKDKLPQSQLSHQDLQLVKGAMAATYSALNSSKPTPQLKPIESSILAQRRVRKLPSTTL

[5] = biological target: Ribosomal protein S6 kinase alpha-1 (Homo sapiens) (UniProt Q15418); settings: at 1 µM
[6] = biological target: Ribosomal protein S6 kinase alpha-3 (Homo sapiens) (UniProt P51812); settings: at 0.1 µM
Ribosomal protein S6 kinase alpha-3 (Homo sapiens), sequence (P51812 whole entry): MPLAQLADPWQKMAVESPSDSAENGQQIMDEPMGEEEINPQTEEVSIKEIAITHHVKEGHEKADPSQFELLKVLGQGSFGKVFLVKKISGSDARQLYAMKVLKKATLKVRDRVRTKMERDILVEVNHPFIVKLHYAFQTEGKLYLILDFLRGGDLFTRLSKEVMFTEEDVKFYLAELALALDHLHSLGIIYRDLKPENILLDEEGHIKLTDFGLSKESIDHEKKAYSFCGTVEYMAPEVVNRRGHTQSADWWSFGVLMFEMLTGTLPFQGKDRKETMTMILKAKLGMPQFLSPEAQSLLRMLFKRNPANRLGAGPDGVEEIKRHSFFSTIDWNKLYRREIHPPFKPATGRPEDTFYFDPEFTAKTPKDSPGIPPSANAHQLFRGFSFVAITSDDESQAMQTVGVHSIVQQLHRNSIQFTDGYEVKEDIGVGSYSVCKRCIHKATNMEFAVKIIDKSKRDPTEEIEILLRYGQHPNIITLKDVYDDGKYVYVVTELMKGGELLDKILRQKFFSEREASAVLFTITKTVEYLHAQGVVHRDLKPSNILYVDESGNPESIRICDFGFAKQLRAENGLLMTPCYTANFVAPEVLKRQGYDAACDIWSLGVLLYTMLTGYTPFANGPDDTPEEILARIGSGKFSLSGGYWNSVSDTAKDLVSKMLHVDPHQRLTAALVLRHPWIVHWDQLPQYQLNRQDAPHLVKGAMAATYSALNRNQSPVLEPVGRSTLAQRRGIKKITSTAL

[7] = biological target: Ribosomal protein S6 kinase alpha-3 (Homo sapiens) (UniProt P51812); settings: at 1 µM
[8] = biological target: Ribosomal protein S6 kinase alpha-2 (Homo sapiens) (UniProt Q15349); settings: at 0.1 µM
Ribosomal protein S6 kinase alpha-2 (Homo sapiens), sequence (Q15349 whole entry): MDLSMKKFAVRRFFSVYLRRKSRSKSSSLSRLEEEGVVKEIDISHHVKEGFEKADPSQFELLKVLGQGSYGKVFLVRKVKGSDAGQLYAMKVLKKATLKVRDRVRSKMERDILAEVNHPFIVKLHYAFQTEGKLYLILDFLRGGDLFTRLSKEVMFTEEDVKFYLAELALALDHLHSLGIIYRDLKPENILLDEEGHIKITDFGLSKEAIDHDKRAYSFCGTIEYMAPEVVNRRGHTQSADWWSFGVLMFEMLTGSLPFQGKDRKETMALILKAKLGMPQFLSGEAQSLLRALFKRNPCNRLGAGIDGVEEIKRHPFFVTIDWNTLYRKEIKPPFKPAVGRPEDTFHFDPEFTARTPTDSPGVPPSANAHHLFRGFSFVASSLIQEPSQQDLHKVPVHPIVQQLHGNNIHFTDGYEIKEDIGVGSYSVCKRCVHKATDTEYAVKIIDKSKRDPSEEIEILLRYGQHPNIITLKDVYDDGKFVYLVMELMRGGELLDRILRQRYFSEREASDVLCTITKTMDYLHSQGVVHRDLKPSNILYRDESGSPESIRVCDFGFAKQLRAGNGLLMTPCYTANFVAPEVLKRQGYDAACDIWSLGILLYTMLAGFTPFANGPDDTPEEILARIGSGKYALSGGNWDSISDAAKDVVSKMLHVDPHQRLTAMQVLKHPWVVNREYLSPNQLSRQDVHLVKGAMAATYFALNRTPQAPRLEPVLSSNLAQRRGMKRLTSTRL

[9] = biological target: Ribosomal protein S6 kinase alpha-2 (Homo sapiens) (UniProt Q15349); settings: at 1 µM
[10] = biological target: Ribosomal protein S6 kinase alpha-6 (Homo sapiens) (UniProt Q9UK32); settings: at 0.1 µM;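 note: reported value is the mean inhibition of RSK4, from the GSK PKIS kinase inhibitor screen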

Rho-associated protein kinase 1 (Homo sapiens), sequence (Q13464 2-1354 limits assumed): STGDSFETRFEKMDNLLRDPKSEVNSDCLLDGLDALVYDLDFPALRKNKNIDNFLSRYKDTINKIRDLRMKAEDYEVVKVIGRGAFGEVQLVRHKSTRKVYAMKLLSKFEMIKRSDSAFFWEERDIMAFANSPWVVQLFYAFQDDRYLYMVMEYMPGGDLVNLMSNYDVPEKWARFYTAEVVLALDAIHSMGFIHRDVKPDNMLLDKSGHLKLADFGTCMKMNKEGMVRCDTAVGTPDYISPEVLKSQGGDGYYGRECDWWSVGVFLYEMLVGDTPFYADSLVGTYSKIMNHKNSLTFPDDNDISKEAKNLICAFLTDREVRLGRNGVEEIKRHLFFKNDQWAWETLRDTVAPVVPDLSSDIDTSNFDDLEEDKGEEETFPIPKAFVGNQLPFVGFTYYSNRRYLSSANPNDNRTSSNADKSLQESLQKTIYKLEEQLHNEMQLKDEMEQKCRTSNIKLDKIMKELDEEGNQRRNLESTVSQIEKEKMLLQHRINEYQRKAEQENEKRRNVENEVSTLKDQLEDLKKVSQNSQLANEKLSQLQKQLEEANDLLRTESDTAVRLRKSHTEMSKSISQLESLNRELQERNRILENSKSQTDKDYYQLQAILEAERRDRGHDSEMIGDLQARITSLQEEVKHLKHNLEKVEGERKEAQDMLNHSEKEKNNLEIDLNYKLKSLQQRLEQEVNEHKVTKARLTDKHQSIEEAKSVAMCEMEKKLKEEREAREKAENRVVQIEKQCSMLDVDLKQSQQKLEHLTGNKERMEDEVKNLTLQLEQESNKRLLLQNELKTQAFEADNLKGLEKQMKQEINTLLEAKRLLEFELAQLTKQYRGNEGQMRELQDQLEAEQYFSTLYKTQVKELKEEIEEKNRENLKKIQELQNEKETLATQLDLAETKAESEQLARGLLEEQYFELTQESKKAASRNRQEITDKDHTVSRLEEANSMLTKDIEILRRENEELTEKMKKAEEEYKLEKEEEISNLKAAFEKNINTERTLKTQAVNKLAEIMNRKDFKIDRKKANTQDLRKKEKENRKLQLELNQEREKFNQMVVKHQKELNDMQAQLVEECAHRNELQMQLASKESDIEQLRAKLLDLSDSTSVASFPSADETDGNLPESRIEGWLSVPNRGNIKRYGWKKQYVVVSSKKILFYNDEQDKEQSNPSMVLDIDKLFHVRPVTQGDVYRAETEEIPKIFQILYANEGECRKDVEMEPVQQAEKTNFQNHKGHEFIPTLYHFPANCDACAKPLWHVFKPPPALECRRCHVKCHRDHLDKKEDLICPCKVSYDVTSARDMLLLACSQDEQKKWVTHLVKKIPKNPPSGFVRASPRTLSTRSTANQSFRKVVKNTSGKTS
Rho-associated protein kinase 2 (Homo sapiens), sequence (O75116 whole entry, looked up): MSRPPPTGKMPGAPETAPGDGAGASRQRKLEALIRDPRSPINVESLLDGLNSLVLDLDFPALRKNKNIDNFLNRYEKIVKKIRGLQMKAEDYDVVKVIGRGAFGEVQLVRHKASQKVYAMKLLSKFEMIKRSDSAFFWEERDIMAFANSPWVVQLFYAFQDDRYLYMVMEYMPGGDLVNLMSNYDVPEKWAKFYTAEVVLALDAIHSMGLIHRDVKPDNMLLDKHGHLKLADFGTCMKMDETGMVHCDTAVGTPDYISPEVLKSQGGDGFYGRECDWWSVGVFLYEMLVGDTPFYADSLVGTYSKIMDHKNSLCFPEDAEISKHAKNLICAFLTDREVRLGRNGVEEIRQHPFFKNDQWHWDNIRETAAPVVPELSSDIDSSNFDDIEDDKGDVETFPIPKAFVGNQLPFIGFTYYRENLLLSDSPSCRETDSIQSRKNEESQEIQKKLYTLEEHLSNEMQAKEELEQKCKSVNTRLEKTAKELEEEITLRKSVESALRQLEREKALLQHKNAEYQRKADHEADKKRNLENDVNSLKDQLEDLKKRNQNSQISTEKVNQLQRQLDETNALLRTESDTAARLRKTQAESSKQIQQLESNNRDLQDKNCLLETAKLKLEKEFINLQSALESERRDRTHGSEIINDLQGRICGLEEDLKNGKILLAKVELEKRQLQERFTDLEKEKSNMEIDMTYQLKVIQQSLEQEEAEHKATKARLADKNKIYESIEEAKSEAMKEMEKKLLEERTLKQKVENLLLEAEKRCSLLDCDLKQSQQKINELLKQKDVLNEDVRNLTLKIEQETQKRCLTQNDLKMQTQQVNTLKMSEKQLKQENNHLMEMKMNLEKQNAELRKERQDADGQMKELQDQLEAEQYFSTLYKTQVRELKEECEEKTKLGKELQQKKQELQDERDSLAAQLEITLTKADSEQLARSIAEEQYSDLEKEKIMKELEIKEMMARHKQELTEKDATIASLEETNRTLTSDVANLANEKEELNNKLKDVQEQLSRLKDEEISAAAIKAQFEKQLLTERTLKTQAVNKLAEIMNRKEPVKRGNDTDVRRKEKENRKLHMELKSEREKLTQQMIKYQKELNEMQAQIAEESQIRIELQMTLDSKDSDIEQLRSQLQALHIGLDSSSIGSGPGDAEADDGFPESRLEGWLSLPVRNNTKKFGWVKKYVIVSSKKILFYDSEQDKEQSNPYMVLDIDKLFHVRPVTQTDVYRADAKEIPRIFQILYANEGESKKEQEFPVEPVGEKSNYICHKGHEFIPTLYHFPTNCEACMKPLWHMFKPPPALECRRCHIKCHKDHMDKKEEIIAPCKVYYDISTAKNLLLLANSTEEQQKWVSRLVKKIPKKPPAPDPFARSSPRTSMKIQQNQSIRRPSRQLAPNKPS

Row | SMILES | inhibition [1] [%] | inhibition [2] [%] | inhibition [3] [%] | inhibition [4] [%] | inhibition [5] [%] | inhibition [6] [%] | inhibition [7] [%] | inhibition [8] [%] | inhibition [9] [%] | inhibition [10] [%]
1 | CCn1c(-c2nonc2N)nc2c(C#CCN)ncc(OCCCN)c21 | 48.7 | 10.6 | 53.7 | 20.1 | 68.3 | 24.4 | 72.9 | 7.65 | 48.5 | 1.06
2 | CCn1c(-c2nonc2N)nc2c(C#CC(C)(C)O)nc(O[C@@H](CN)c3ccccc3)cc21 | 51.7 | 11.5 | 59.4 | 19.1 | 71.6 | 18 | 69.5 | 15.4 | 69.9 | 4.01
3 | Fc1ccc(-c2ncn(C3CCNCC3)c2-c2ccnc(Oc3ccccc3)n2)cc1 | 1.62 | -0.24 | 0.28 | -0.66 | -0.32 | -1.31 | -1.67 | 1.35 | 0.51 | -0.22
4 | COc1cccc(COc2cc(-n3cnc4ccccc43)sc2C(N)=O)c1 | -0.3 | -0.06 | 0.84 | 0.37 | 0.21 | 0.89 | -1.45 | -0.15 | 1.4 | 1.09
5 | COc1cc2c(cc1Nc1nc(Nc3ccsc3C(N)=O)c3cc[nH]c3n1)N(C(=O)CN(C)C)CCC2 | 26.1 | 3.13 | 23.2 | 7.13 | 34.8 | -6.28 | -1.3 | 0.29 | 7.85 | 0.38
6 | COc1cccc(-n2ncc3c(N/N=C/c4ccncc4)ncnc32)c1 | 9.67 | 4.97 | 19.4 | 3.51 | 7.17 | 1.43 | 4.26 | 2.35 | 4.92 | 2.25
7 | Nc1nonc1-c1nc2cnccc2n1C1CCCCC1 | 78.4 | 42.4 | 83.4 | 52.1 | 86.4 | 40.9 | 81.4 | 70 | 92.6 | 6.78
8 | Cc1cc(-c2ccco2)cc(C)c1/C=C/c1cncc(-c2nn[nH]n2)c1 | 1.58 | 0.76 | 1.41 | 0.75 | 1.35 | 0.67 | 0.7 | 1.44 | 0.92 | -0.24
9 | NS(=O)(=O)c1ccc(N/C=C2\C(=O)Nc3ccc4ncsc4c32)cc1 | 33 | 12 | 47.5 | 4.22 | 31.3 | 6.13 | 36 | 16.5 | 66.1 | 12.6
10 | COc1cc(C=NNc2ncnc3c2cnn3Cc2ccccc2)ccc1O | 5.87 | -0.21 | 1.36 | 1.68 | 3.82 | 1.86 | 3.94 | -0.6 | 1.82 | -1.29
11 | CCn1c(-c2nonc2N)nc2c(C#CC(C)(C)O)ncc(OCC3CCNCC3)c21 | 13.7 | 6.21 | 27.5 | 4.34 | 19.9 | 4.16 | 19 | 2.47 | 7.78 | 2.29
12 | NS(=O)(=O)c1ccc(-c2ccc3c(NC(=O)C4CC4)n[nH]c3c2)cc1 | 2.34 | 0.8 | 1.01 | 1.47 | 0.59 | 0.4 | 1.28 | 0.45 | 2.46 | 1.52
13 | NC(=O)c1sc(-n2cnc3cc(C(F)(F)F)ccc32)cc1OCc1ccccc1Br | 0.79 | 0.92 | 1.05 | 1.6 | 2.97 | 3.26 | 3.31 | 2.33 | 1.83 | 1.36
14 | CCn1c(-c2nonc2N)nc2c(C#CC(C)(C)O)ncc(OC[C@@H]3CCCN3)c21 | 12.4 | -0.51 | 10 | -0.68 | 23.3 | 3.35 | 24.9 | 2.02 | 13.3 | -0.15
